High-throughput results (PubChem BioAssay)
Sfp PPTase inh = qHTS Assay for Inhibitors of Bacillus subtilis Sfp phosphopantetheinyl transferase (PPTase). 4'-phosphopantetheinyl transferase ffp (Bacillus subtilis), Q9F4F7. Biochemical Sfp PPTase activity, qHTS. Potency, µM, usual class: inhibitors. 310,000 tested, 3.5% active. AID 1490, 2009;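 further: the enzyme is Sfp with the accession as filed and its product quenches rhodamine fluorescence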
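Sfp 15 nM + cpd, 15 min RT; start w/ rhodamine-CoA 5 uM, BHQ-2-YbbR 12.5 uM (final); 50 mM Hepes pH 7.6, 10 mM MgCl2, 0.01% NP-40, 0.01% BSA; read 525/598 nm at 0 and 30 min.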
VDR inh = Inhibitors of the vitamin D receptor (VDR): qHTS. Vitamin D3 receptor (Homo sapiens), P11473. VDR-SRC2-3 peptide fluorescence polarization, 2 h. Potency, µM, most hits filed as inhibitors. 400,000 tested, 0.93% active. AID 504847, 2011
Target sequence (P11473 whole entry, looked up): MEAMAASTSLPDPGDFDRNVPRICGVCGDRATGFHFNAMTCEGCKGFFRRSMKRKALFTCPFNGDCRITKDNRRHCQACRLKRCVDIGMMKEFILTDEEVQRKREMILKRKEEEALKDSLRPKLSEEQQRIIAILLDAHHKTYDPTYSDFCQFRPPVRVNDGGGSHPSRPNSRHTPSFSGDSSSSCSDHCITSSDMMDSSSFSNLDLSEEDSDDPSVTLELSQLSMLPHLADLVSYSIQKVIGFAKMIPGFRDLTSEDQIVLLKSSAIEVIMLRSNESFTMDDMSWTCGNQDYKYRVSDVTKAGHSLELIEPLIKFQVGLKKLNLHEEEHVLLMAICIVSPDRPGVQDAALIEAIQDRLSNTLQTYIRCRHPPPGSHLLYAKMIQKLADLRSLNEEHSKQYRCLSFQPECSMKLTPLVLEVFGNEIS
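VDR–SRC2-3 interaction, FP format. Cmpds 23 nl via pintool, brief spin, 2 h ambient incubation.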
Tau ThT inhib = qHTS for Inhibitors of Tau Fibril Formation, Thioflavin T Binding. Microtubule-associated protein tau (Homo sapiens), P10636. recombinant tau K18 P301L, heparin-induced fibrillization, ThT fluorescence. 270,000 tested, 2.1% active. Potency, µM (top dose mostly 57.4 µM), usual class: inhibitors; further: nearly all actives have a fitted effect of over 55% in size
Target sequence (P10636 561-689 P618L limits assumed): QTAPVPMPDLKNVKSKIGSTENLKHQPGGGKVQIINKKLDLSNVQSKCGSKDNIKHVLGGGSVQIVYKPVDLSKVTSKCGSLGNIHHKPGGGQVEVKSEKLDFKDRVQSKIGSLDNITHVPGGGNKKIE
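In this qHTS, human K18 P301L tau is incubated with compound and heparin for 6 hr at 37 C, and Thioflavin T fluorescence then reports fibril load.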
PLK1 PBD inh = qHTS for Inhibitors of PLK1-PDB (polo-like kinase 1 - polo-box domain): Primary Screen; Serine/threonine-protein kinase PLK1 (Homo sapiens), P53350; Plk1 PBD binding of FITC phosphopeptide, fluorescence polarization; Potency, µM, most hits filed as inhibitors; 360,000 tested, 2.8% active; further: series mostly up to about 57 µM; nearly all actives have a fitted effect of over 65% in size
Tau FP inhib = qHTS for Inhibitors of Tau Fibril Formation, Fluorescence Polarization | AID 1468, 2008 | Microtubule-associated protein tau (Homo sapiens), P10636 | 280,000 tested, 0.39% active | Potency, µM (highest dose often 57.7 µM), most hits filed as inhibitors | K18 P301L tau heparin fibrillization, Alexa594 FP, 6 h; further: nearly all actives have a fitted effect of over 55% in size
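Steps: dispense K18 P301L tau (15 uM plus 0.24 uM Alexa 594 tracer, final) in pH 7 sodium acetate; add compound; add heparin (20 uM final); incubate 6 hr, 37 C; add ThT (30 uM final); after 1 hr ambient, read FP.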
Tau fluor cs = Counterscreen qHTS for Inhibitors of Tau Fibril Formation, Fluorescence Polarization | tau K18 P301L (four-repeat tau fragment) Alexa594 fluorescence, heparin fibrillization | Potency, µM (doses to about 57.7 µM) | 280,000 tested, 0.93% active; further: nearly all actives have a fitted effect of over 55% in size
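Human K18 P301L tau (15 uM unlabeled plus 0.24 uM Alexa 594-labeled, final) in 100 mM sodium acetate pH 7 was mixed with compound and 20 uM heparin and incubated 6 hr at 37 C.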
Each line names hits and unclear results; the compound was inactive in the other large screens; ! = a repeat was not active; [ ] = remark or other dose. Hits are enriched below; roughly 6% of the tested compounds scored in any of these assays. The call rests on the fitted dose curve; in most records, active means well fitted curve in the direction sought with a large enough effect; inconclusive means small, poorly fitted or top-dose-only effect, or another doubt; inactive means no such curve, though single readings can be large; an effect the other way counts as inactive or inconclusive.

Cn1c(SCc2ccc(F)cc2)nc2ccc(C(=O)NCc3ccc(F)cc3)cc21	Tau fluor cs inconclusive (no result: Sfp PPTase inh, PLK1 PBD inh)
CC1=C(C(=O)Nc2ccccc2)C(c2ccc(C(=O)O)cc2)n2ncnc2N1 (centres undefined)	none (no result: Sfp PPTase inh, PLK1 PBD inh)
COc1ccc(Cl)cc1-c1ccc(C(=O)O)s1	VDR inh inconclusive (no result: PLK1 PBD inh)
Cc1ccc(-c2csc(N)n2)s1	Sfp PPTase inh 35.5µM, VDR inh inconclusive, Tau ThT inhib 31.6µM, Tau FP inhib inconclusive
N[C@@H](Cn1ccc(=O)n(Cc2ccccc2C(=O)O)c1=O)C(=O)O	Sfp PPTase inh 56.2µM (no result: PLK1 PBD inh)
Cc1nc(N2CCCCC2)c2c(-c3cccs3)csc2n1	Sfp PPTase inh 56µM
COc1ccc(CCNc2ncnc3c2c(-c2ccccc2)cn3-c2cccc(Cl)c2)cc1OC	none (no result: Sfp PPTase inh, PLK1 PBD inh)
CC(=O)C[C@H](O)CC(=O)[C@H]1OC(=O)CCCCCCCc2ccccc21	none (no result: Sfp PPTase inh, Tau ThT inhib, Tau FP inhib, Tau fluor cs)
CC1=C(C(N)=O)C(c2cccs2)n2ncnc2N1 (centres undefined)	none (no result: Tau ThT inhib)
Cc1ccc(S(=O)(=O)N2CN(Cc3ccco3)c3nc4ccccc4nc32)cc1C	Sfp PPTase inh 40µM
CC1(C)CC(NNCCC#N)=CC(=[N+]2CCCC2)C1	Tau ThT inhib inconclusive, PLK1 PBD inh 24µM
O=C1C=C[C@@H](O)[C@H]2[C@@H]3C(=O)N(Cc4ccc5c(c4)OCO5)C(=O)[C@@H]3CC[C@H]12	Tau FP inhib inconclusive (no result: VDR inh, PLK1 PBD inh)
CCn1nnc(NC(=O)CSc2ccc(Cl)cc2)n1	PLK1 PBD inh 26.7µM
COc1cccc(NC(=O)CSc2nc3ccc(NC(=O)c4cccs4)cc3s2)c1	Tau FP inhib 7.94µM, Tau fluor cs 7.08µM[quencher] (no result: Sfp PPTase inh, PLK1 PBD inh)
O=C1CSc2ccc(C(=O)N3CCCCC3)cc2N1	PLK1 PBD inh 15µM (no result: Sfp PPTase inh, VDR inh, Tau ThT inhib, Tau FP inhib, Tau fluor cs)
Cc1ccccc1N=Cc1cccc(O)c1O	Sfp PPTase inh inconclusive, VDR inh 14.1µM, Tau ThT inhib 7.94µM, Tau FP inhib inconclusive, Tau fluor cs inconclusive
Cc1ccc(CNC(=O)CCCN2C(=O)CCn3nc(-c4cccn4C)cc32)cc1	none (no result: Sfp PPTase inh, PLK1 PBD inh)
CCN(C(=O)CN1C(=O)COc2ccc(S(=O)(=O)N3CCCCCC3)cc21)c1cccc(C)c1	VDR inh inconclusive, PLK1 PBD inh 24µM (no result: Tau ThT inhib, Tau FP inhib, Tau fluor cs)
Cn1c(-c2c(N)n(CCc3ccccc3)c3nc4ccccc4nc23)nc2ccccc21	Tau ThT inhib inconclusive, Tau fluor cs 13µM[quencher]
CCOC(=O)Nc1sc2c(c1C(=O)OCC)CCC2	Sfp PPTase inh 39.8µM, Tau ThT inhib inconclusive
CC(=O)Nc1ccc(-n2nnnc2SCC(=O)Nc2cccc(NC(=O)c3ccco3)c2)cc1	Sfp PPTase inh 50.1µM
CCOC(=O)/C(=C\c1c[nH]c2ccccc12)NC(C)=O	VDR inh inconclusive, PLK1 PBD inh 21µM
COc1cc(/C=C2/C(=O)NN(c3cccc(C)c3)C2=O)cc([N+](=O)[O-])c1O	Tau ThT inhib 14.1µM, PLK1 PBD inh inconclusive
CCOc1cc(CNc2ccc(O)cc2)cc(Br)c1OCc1ccccc1F	Sfp PPTase inh 18µM, VDR inh 79µM, Tau ThT inhib 25µM, Tau FP inhib inconclusive, Tau fluor cs 13µM[quencher]
COc1ccc(-c2nc3ccc(C)cn3c2Cc2ccsc2)cc1OC	none (no result: Sfp PPTase inh, VDR inh, Tau ThT inhib, Tau FP inhib, Tau fluor cs)
COCC(=O)N1CCC2(CC1)CCN(c1ccc(-c3ccccc3)cc1)CC2	none (no result: Tau ThT inhib, PLK1 PBD inh, Tau FP inhib, Tau fluor cs)
CCC(C)Sc1nc2c(c(=O)[nH]c(=O)n2C)n1CCc1ccccc1 (centres undefined)	none
CN1CCN(C(c2ccc(F)cc2)c2sc3nc(-c4ccco4)nn3c2O)CC1 (centres undefined)	none (no result: Sfp PPTase inh, PLK1 PBD inh)
Cc1ccc(S(=O)(=O)N2C[C@H]3[C@H]4C(=O)N(C5CCCCC5)C(=O)[C@H]4CC(=O)[C@H]3[C@@H]2c2ccccc2Cl)cc1	none (no result: Sfp PPTase inh, VDR inh, Tau ThT inhib, Tau FP inhib, Tau fluor cs)
CCOC(=O)C(=NC1CCS(=O)(=O)C1)NNc1ccccc1Cl (centres undefined)	Sfp PPTase inh inconclusive, Tau ThT inhib inconclusive, PLK1 PBD inh 27µM
CCC(=O)NC(=S)Nc1cccc(NC(=O)c2ccccc2Cl)c1	PLK1 PBD inh 27µM
CN(C)c1ncnc2ccc(-c3cccc(NS(C)(=O)=O)c3)cc12	none (no result: Tau ThT inhib, PLK1 PBD inh, Tau FP inhib, Tau fluor cs)
CC(C)(C)OC(=O)NCCCCCNC(=O)c1[nH]cnc1C(=O)Nc1cc(Br)ccc1F	none (no result: Sfp PPTase inh, VDR inh, Tau ThT inhib, Tau FP inhib, Tau fluor cs)
C(=C\c1nc2ccccc2[nH]1)/c1ccccc1	none
Nc1ccccc1C(=O)C[C@H](N)C(=O)O	Sfp PPTase inh 71µM
